USP28 block: human USP28 deubiquitinase inhibition. Q96RU2. purified USP28, Ub-rhodamine cleavage fluorescence, 30 min. inhibition, % at 25 µM. 47,000 compounds, 3% hits. AID 1645857
USP17 block: inhibitors of human USP17 deubiquitinase. A8MUK1. purified USP17, Ub-rhodamine cleavage fluorescence, 3 h. inhibition, % at 50 µM. 47,000 compounds, 6.5% hits
OTUD3 block: blocks human OTUD3 ubiquitin-rhodamine cleavage. Q5T2D3. purified OTUD3, Ub-rhodamine fluorescence, 2 h. inhibition, % at 25 µM. 47,000 compounds, 0.7% hits. AID 1645858
Target sequence (Q5T2D3 whole entry, looked up): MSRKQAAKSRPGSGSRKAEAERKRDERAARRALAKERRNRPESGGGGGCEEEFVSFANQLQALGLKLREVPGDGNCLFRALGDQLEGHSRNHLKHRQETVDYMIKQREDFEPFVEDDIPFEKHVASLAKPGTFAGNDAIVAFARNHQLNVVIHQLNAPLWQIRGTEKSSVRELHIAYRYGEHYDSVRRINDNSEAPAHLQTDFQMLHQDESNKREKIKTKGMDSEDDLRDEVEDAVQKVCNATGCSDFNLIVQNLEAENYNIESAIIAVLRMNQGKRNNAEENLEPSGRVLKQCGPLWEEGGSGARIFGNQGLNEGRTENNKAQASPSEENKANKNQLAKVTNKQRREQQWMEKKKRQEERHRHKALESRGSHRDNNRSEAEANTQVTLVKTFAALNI
USP30 inh: inhibitors of human USP30 deubiquitinase | purified USP30, Ub-rhodamine cleavage fluorescence | inhibition, % at 25 µM | 47,000 compounds, 5.3% hits | Q70CQ3
Starred values were filed as active, the others as inactive; i = inactive; . = no result shown. Compounds with a hit are over-represented: about 12% of the library has one in this group of screens. No stated cut-off is given here; in the data, active means inhibition above about 30%; inactive means the rest.

SMILES | USP28 block | USP17 block | OTUD3 block | USP30 inh
Cc1ccc2c(c1)c(=O)c(-c1nc(-c3ccccn3)no1)cn2C | 3 | 2 | 3 | 10
COc1cccc(NC(=O)N2CCN(c3nc4ccncc4n(CC(C)C)c3=O)CC2)c1 | 5 | -2 | -3 | 0
O=C(CCc1nc(CSc2nc3ccccc3o2)no1)Nc1ccccc1F | 48* | 17 | 13 | 16
CC1(c2ccco2)NC(=O)N(CC(=O)Nc2ccc(N3CCCCCC3)cc2)C1=O (stereo not drawn) | 0 | 44* | -3 | -7
CC(C)N1CCC2(CC1)Nc1ccccc1C(=O)N2Cc1ccccc1 | 0 | 1 | 4 | 0
COc1cccc(F)c1-c1nc(C)c(C(=O)NCc2ccccc2)s1 | 4 | 0 | 8 | 3
FC(F)(F)Oc1ccccc1-c1nnc(-c2ccncc2)o1 | 12 | 12 | 13 | 15
O=C(Cn1c(=O)n(Cc2ccccc2)c(=O)c2nscc21)NCc1ccco1 | 14 | 42* | 3 | -23
CN1CC2CN(S(=O)(=O)c3cccc(C#N)c3)CCN2Cc2ccccc21 (stereo not drawn) | -221 | -199 | -186 | i
CN(Cc1ccco1)C(=O)CCc1c(-c2ccc(F)cc2)[nH]c2ccccc12 | 0 | 15 | 4 | 14
O=C(CCc1nc(CSc2nnc(-c3ccncc3)o2)no1)Nc1ccccc1F | 14 | -14 | 16 | 29
CCOc1ccccc1C(=O)NCC(=O)OC(C(=O)c1c[nH]c2ccccc12)c1ccccc1 (stereo not drawn) | -5 | 54* | -8 | -34
Cn1cc(C(=O)N[C@@H]2C[C@@H](Oc3cccc(F)c3)[C@H](O)[C@H]2N2CCCC2)cn1 | -8 | -16 | -12 | -24
CC(=O)c1cccc(NC(=O)c2sc(-c3ccccc3)nc2C)c1 | 33* | 19 | 8 | 17
CC1=CC=CN2C(=O)C(Cc3ccc(C)cc3)(NC(=O)c3ccccc3)N=C12 (stereo not drawn) | 6 | 12 | 9 | 10
O=C(NCc1ccc(-c2nc3cnccc3o2)cc1)c1ccccc1Br | 14 | 68* | 13 | 25
Cc1ccc(Cl)cc1NC(=O)Cn1c(=O)n(CCC(=O)NCc2ccco2)c(=O)c2ccccc21 | 15 | 15 | 15 | 32*
Cc1cc(C(=O)N2CC(C(=O)Nc3ccc4c(c3)OCCO4)C2)no1 | 5 | -23 | -9 | -35
Cc1nc2c(C)cccn2c(=O)c1Cc1nnc(SCC(=O)Nc2ccccc2)n1C | -4 | 36* | -5 | 33*
CN1CC[C@@H]2Oc3ccccc3S(=O)(=O)N(Cc3cccnc3)[C@H]2CC1 | -1 | -5 | -1 | -8
CCCCc1nc2sc3c(SCC(N)=O)ncnc3c2c2c1CCC2 | 36* | 18 | 12 | 23
O=C(c1ccccc1)N1CCCCCC1C1CCN(c2ncccn2)CC1 (stereo not drawn) | 11 | 8 | 12 | 26
COc1ccc(NC(=O)CCCSc2nc3ccccc3[nH]2)cc1OC | 6 | -2 | 0 | -8
Cc1ccc(NC(=O)c2nnn(-c3ccccc3)n2)cc1 | 29 | 1 | -3 | 12
Nc1c(C(=O)NCc2ccc3c(c2)OCO3)nnn1Cc1ccc(Br)cc1F | 40* | . | 22 | 75*
SMILES | USP28 block | USP17 block | OTUD3 block | USP30 inh
O=c1c2ccccc2c(-c2nc(-c3ccncc3)no2)cn1-c1ccccc1 | 5 | 73* | -1 | 7
Cc1noc(NS(=O)(=O)c2ccc(NC(=O)CSc3ccc4ccccc4c3)cc2)c1C | 36* | 52* | 15 | 11
O=C(NCCCN1CCOCC1)c1cc(OCc2ccccc2)nc2ccccc12 | -7 | 5 | -4 | 11
CCOc1ccc(NC(=O)CS(=O)(=O)c2[nH]c(-c3cccc(OC)c3)nc2-c2ccccc2)cc1 | 19 | 13 | 17 | 18
O=C(Nc1ccc(C(F)(F)F)cc1)C1CC(=O)N(c2ccc3c(c2)OCCO3)C1 (stereo not drawn) | 19 | 35* | 12 | 34*
CCCCCC(=O)C(CCCC)c1oc(=O)c(CCCC)c(O)c1CCCC (stereo not drawn) | 14 | 30* | 17 | 25
CCN(Cc1ccccc1)S(=O)(=O)c1ccc(C(=O)Nc2sccc2C(N)=O)cc1 | . | 43* | 0 | .
Cc1cccc(CCN(Cc2cc3cccc(C)c3[nH]c2=O)C(=O)Nc2ccccc2)c1 | 0 | -15 | 0 | 7
CN=C(N)NCCC[C@H](N)C(=O)O | 11 | 16 | 8 | 31*
COc1ccc(CCNC(=O)CCCn2c(=O)c3ccccc3n(Cc3ccccc3F)c2=O)cc1OC | -3 | 6 | -3 | -2
Cc1ccccc1[C@H]1C[C@@H](O)[C@@H](O)[C@@H]1NC(=O)c1cccc(C#N)c1 | 9 | 20 | 9 | 47*
CCCCCn1c(=O)[nH]c2cc(C(=O)NCCN3CCC(Cc4ccccc4)CC3)ccc2c1=O | 14 | 21 | 17 | 44*
Nc1c(C(=O)Nc2ccc3c(c2)OCO3)sc2nc(-c3cccnc3)ccc12 | 33* | 61* | 0 | -2
Cc1ccc(C(=O)Nc2ccc(S(=O)(=O)N3CCCC3)cc2)cc1Br | 78* | 15 | 10 | 45*
Cc1nc2c(NC(=O)COc3ccc(F)c(F)c3)cccn2n1 | 12 | 5 | 7 | 25
COc1ccc(NC(=O)c2ccco2)cc1NC(=O)c1ccc(F)cc1 | 2 | -9 | -1 | -4
O=C(c1nc(-c2ccccc2)nc2c1OCO2)N1CCCC1 | -15 | -23 | -12 | -10
O=C(OCc1ccc([N+](=O)[O-])cc1)C1CCN(S(=O)(=O)c2cccc3cccnc23)CC1 | 28 | 3 | 18 | 44*
O=C(Nc1cccc(S(=O)(=O)N2CCCC2)c1)c1ccc(OCC2CCCO2)cc1 (stereo not drawn) | 36* | 10 | 0 | 19
Cc1c(C(=O)NCc2ccc(Cl)cc2)sc2ncnc(N3CCCC3)c12 | 31* | 18 | 8 | 43*
CCN1CCN(C(=O)CCC(=O)N2CCCn3nc(C)cc32)CC1 | 4 | 5 | 3 | 12
Cc1ccc2c(=O)c(C(=O)N3CCC(C)CC3)cn(CC(=O)NC3CCCCC3)c2n1 | -11 | . | -7 | -11
Cc1cc(N2CCCC2)n2nc(CN3CCN(C)CC3)nc2n1 | -7 | -4 | -4 | -4
COc1ccc(OC)c(NC(=O)c2cc(Cl)ccc2OC)c1 | 14 | 62* | 0 | 16
Cc1cccc(NC(=O)c2cnc(N3CCCC3)nc2C)c1 | 12 | 1 | -4 | 1
SMILES | USP28 block | USP17 block | OTUD3 block | USP30 inh
Cc1c(-c2noc(-c3ccccc3)n2)nnn1Cc1cccc(F)c1 | 0 | 10 | 11 | 10
O=S(=O)(Cc1ccc(F)cc1)c1c[nH]c2ccccc12 | 7 | 28 | 5 | -9
O=C1CC(C(=O)Nc2ccccc2F)n2ncc(-c3ccccc3)c2N1 (stereo not drawn) | 18 | 44* | 9 | 8
Cc1sc2ncn(CC(=O)Nc3ccccc3)c(=O)c2c1C | 23 | 39* | 7 | -133
CCCN1C(C)=NS(=O)(=O)c2cc(C(=O)Nc3cc(C)cc(C)c3)ccc21 | 0 | 0 | -4 | -6
Cc1nn(-c2ccccc2)c2c1N=C1C(Cl)=CC(Cl)=CN1C21C(=O)Nc2ccccc21 (stereo not drawn) | 50* | 82* | 12 | 15
CCOC(=O)c1csc(NC(=O)c2ccccc2Br)n1 | 41* | 0 | -10 | 5

Compound activity as filed in PubChem.
